High-throughput results as filed in PubChem.
Rows were chosen to be rich in hits. Some 0.53% of all compounds tested hit in one or more screens of this group.
Pol III holo inh: qHTS Assay for Inhibitors of DNA Polymerase III Holoenzyme System; AID 603, 2007; Potency, µM (titrated, usually from 57.1 µM); reconstituted DNA polymerase III holoenzyme replication, biochemical; actives 0.25% (n = 71,000)
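Reconstituted *E. coli* holoenzyme (0.35 nM Pol III, 1 nM beta, 154 nM SSB, 2 nM primase) was preincubated with compound for 15 min at RT. Synthesis on 1.4 nM ssM13Gori ran 35 min, then was stopped with PicoGreen/EDTA and read as dsDNA fluorescence.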
BRCT inh red: qHTS Assay for Inhibitors of BRCT-Phosphoprotein Interaction (Red Fluorophore). Breast cancer type 1 susceptibility protein (Homo sapiens), P38398. BRCT-phosphopeptide binding, red fluorescence polarization. Potency, µM (doses to about 76.9 µM), most hits filed as inhibitors. actives 0.03% (n = 75,000). AID 892, 2007
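Fluorescence polarization: 100 nM His-tagged BRCA1 BRCT with 100 nM TAMRA-labelled phospho-BACH1 decapeptide, phosphate buffer pH 7.3 with 150 mM NaCl, DTT, 0.01% Tween 20; 12 min RT. Binding inhibition seen as FP decrease.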
TsaE inh: qHTS Assay for Inhibitors of YjeE. actives 0.05% (n = 71,000). Potency, µM. purified YjeE enzyme, qHTS inhibition assay. tRNA threonylcarbamoyladenosine biosynthesis protein TsaE (Escherichia coli (strain …. AID 605, 2007
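Fluorescence polarization of a BODIPY Texas Red–ADP probe (2 uM) bound to purified YjeE (10 uM) was read after 15 min room-temperature incubation with compounds. Loss of polarization marks inhibitors; ADP serves as titrated control.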
Hsp90 Hop PPI: qHTS Assay for Disrupters of an Hsp90 Co-Chaperone Interaction; Hsp90 C-terminal peptide / TPR2A (Hop) interaction, human; AlphaScreen TPR2A-His6 binding biotin-Hsp90 C-terminal peptide; Potency, µM (highest dose often 57 µM); actives 0.44% (n = 71,000); AID 595, 2007; active = well fitted curve in either direction with a large enough effect; inconclusive = small, poorly fitted or top-dose-only effect, or another doubt
BRCT inh green: qHTS Assay for Inhibitors of BRCT-Phosphoprotein Interaction (Green Fluorophore); Breast cancer type 1 susceptibility protein (Homo sapiens), P38398; BRCA1 BRCT-phosphopeptide binding, green fluorescence polarization; Potency, µM (doses to about 76.9 µM), most hits filed as inhibitors; actives 0.05% (n = 75,000); AID 875, 2007
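Fluorescence polarization: His-tagged BRCT (~35 kDa BRCA1 C-terminus, 250 nM) bound to 100 nM fluorescein-labeled phosphorylated 10-aa BACH1 peptide, pH 7.3 phosphate buffer with DTT and Tween 20. Compounds incubated 12 min at room temperature; inhibition read as lowered polarization.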
Hits are given with their value; – = inactive; ? = inconclusive; · = no result shown; ! = a repeat was not active; [ ] = dose if it differs, or a comment. Unless noted, calls follow the shape of the dose curve; as a rule, active = well fitted curve in the direction sought with a large enough effect; inconclusive = small, poorly fitted or top-dose-only effect, or another doubt; inactive = no such curve, though single readings can be large; an effect the other way counts as inactive or inconclusive.

SMILES	Pol III holo inh	BRCT inh red	TsaE inh	Hsp90 Hop PPI	BRCT inh green
Cc1conc1NC(c1cccs1)c1ccc2cccnc2c1O (configuration not stated)	–	–	–	25µM	–
COc1ccc(-c2cc(C(=O)N/N=C/c3ccc(O)cc3)[nH]n2)cc1	·	–	·	·	–
CSc1nc(N)c2ncn([C@H]3O[C@H](COP(=O)(O)OP(=O)(O)OP(=O)(O)O)[C@@H](O)[C@@H]3O)c2n1	–	–	79µM	–	–
NC([N-]/N=C/c1ccccn1)=[S]=[Fe].O=S(=O)(O)O	–[11.4 µM]	–[15.4 µM]	–	1.3µM	–[15.4 µM]
O=C(NC1CCS(=O)(=O)C1)OC1CCCCC1 (configuration not stated)	0.5µM	–	–	–	–
CCN(CC)CC[n+]1ccc2c(C)c3[nH]c4ccccc4c3c(C)c2c1	4µM	–[15.4 µM]	–	–[11 µM]	–[15.4 µM]
Cc1cccc(Nc2nn3c(=O)c4ccccc4nc3s2)c1	3.2µM	–	–	–	–
O=C(N/N=C\c1ccccc1O)c1ccccc1O	?	–	–	10µM	–
Oc1ccc(COCc2ccccc2)c2cccnc12	–	–	–	25µM	–
COc1cccc2c1NC(C(=O)O)C1CC=CC21 (configuration not stated)	25µM	–	?	–	–
CN1CCN(c2ccc3nc(-c4ccc5nc(-c6ccc(O)cc6)[nH]c5c4)[nH]c3c2)CC1	2µM	–[15.4 µM]	–	–[11 µM]	–[15.4 µM]
CCCCCCCCCCCCCCCCOC[C@@H](COCC(F)(F)F)OP(=O)(O)OCO	–	·	–	–	·
N#C[C@@H](Cc1ccc(O)c(O)c1)C(=O)N1CCc2ccccc21	–	–	–	6.3µM	–
CCCCNC(=O)c1ccc2nc(-c3ccco3)c(-c3ccco3)nc2c1	16µM	–	?	?	–
N#C/C(=C\c1ccc(O)c(O)c1)C(=O)NCCCNC(=O)/C(C#N)=C/c1ccc(O)c(O)c1	2.5µM	–	–	2µM	–
COc1cccc(Cn2c(=O)c(-c3ccccc3)nc3cnc(N(C)C)nc32)c1	–	–	–	10µM	–
CO[C@@]12C[C@@H](COC(=O)c3cncc(Br)c3)CN(C)[C@H]1Cc1cn(C)c3cccc2c13	–	–	–	10µM!	–
Oc1cc(Cc2ccccc2)cnc1CN1CCCCC1	–	–	–	–	–
CCOCCCn1c(=N)c(C(N)=S)cc2c(=O)n3cccc(C)c3nc21	25µM	–	–	–	–
Oc1c(CN2CCCCC2)cc(COCc2ccccc2)c2cccnc12	–	–	–	2.5µM	–
Cc1ccc2c(c1)C1C=CCC1C(C(=O)O)N2 (configuration not stated)	?	?	–	?	–
NC(=S)NCCC[C@@H](N)C(=O)O	–	–	–	–	–
O=C1c2ccccc2C(=O)c2c(O)c(O)cc(O)c21	·	40µM	·	·	–
COC(=O)NC1CCS(=O)(=O)C1 (configuration not stated)	–	–	–	–	–
COC(=O)[C@H]1[C@@H]2C[C@H]3c4[nH]c5ccccc5c4CCN3C[C@@H]2CC[C@@H]1O	–	·	–	–	·
SMILES	Pol III holo inh	BRCT inh red	TsaE inh	Hsp90 Hop PPI	BRCT inh green
C=C1CC[C@@H](O)C/C1=C/C=C1\CCC[C@]2(C)[C@@H]1CC[C@H]2[C@@H](C)/C=C\[C@@H](C)C(C)C	–	·	–	–	·
O=C(OCC(=O)N1CCCC1)c1cncc(Br)c1	–	–	–	–	–
CC1CCCCN1Cc1nc2c(c(=O)n(C)c(=O)n2C)n1Cc1c(F)cccc1Cl (configuration not stated)	–	?	79µM	–	0.63µM
COc1cc2nc(N3CC=[N+](C(=O)c4ccco4)CC3)nc(N)c2cc1OC	–	–	–	–	–
CC[C@H]1C(=O)OC[C@@H]1Cc1cncn1C	–	·	–	–	·
CN(C)c1ncc2nc(-c3ccc(Cl)cc3)c(=O)n(C)c2n1	–	–	–	–	–
O=[N+]([O-])c1ccc([C@@H](Nc2ccccc2)c2ccc3cccnc3c2O)cc1	–[11.4 µM]	–[15.4 µM]	–	–[11 µM]	–[15.4 µM]
Oc1ccc(CNc2ccccc2F)c2cccnc12	–	–	–	5µM	–
CN(C)c1ccc(N=Nc2cccc3ccoc23)cc1	–[11.4 µM]	–[15.4 µM]	–	4µM	–[15.4 µM]
FC(F)(F)c1cc(-c2ccccc2)nc(NCC2CCCO2)n1 (configuration not stated)	–	–	–	32µM	–
CC(C)OC(=O)c1c(NC(=O)c2cccs2)sc2c1CCCC2	–	–	–	25µM	–
CC(C)(C)c1ccc(-c2nnc3sc(-c4ccccn4)nn23)cc1	–	–	–	2µM	–
N#C/C(=C\c1ccc(O)c(O)c1)C(=O)Nc1ccccc1	–	–	–	10µM!	–
O=C1OC(=O)[C@@H]2[C@@H]1[C@@H]1CC[C@H]2O1	–	–	–	?	–
CO[C@@H]1COC(=O)[C@H](C)NC(=O)C/C=C\[C@@H](C)[C@H](OC)COC(=O)[C@H](C)NC(=O)C/C=C\[C@H]1C	·	–[15.4 µM]	·	·	–[15.4 µM]
Oc1c(CN2CCN(c3ccccn3)CC2)cc(Cl)c2cccnc12	–	–	–	7.9µM	–
Cc1c(N2C(=O)c3ccc4c5c(ccc(c35)C2=O)CC4)c(=O)n(-c2ccccc2)n1C	25µM	–	–	–	–
COCCn1c(=O)c(-c2cn(C)c3ccccc23)nc2cnc(Oc3ccccc3)nc21	–	–	–	3.2µM	–
c1coc(-c2nc(-c3ccco3)c(-c3ccco3)nc2-c2ccco2)c1	1.6µM	?	–	?	13µM
COC(=O)C1=C(C)NC(C)=C(C(=O)OCCN(C)Cc2ccccc2)[C@@H]1c1cccc([N+](=O)[O-])c1	–	–	–	–	–
Oc1ccc(CNCc2ccccc2)c2cccnc12	–[11.4 µM]	–[15.4 µM]	–	?	–[15.4 µM]
Cc1c(N=CC=Nc2c(C)n(C)n(-c3ccccc3)c2=O)c(=O)n(-c2ccccc2)n1C	–[11.4 µM]	–	–	–[11 µM]	–
COc1ccccc1N1CCN(Cc2cc(Br)c(O)c3ncccc23)CC1	–	–	–	–[2.3 µM]	–
COc1ccc(C(=O)Oc2c(CN3CCOCC3)cc(Cl)c3cccnc23)cc1	–	–	–	–	–
CN(C)CCCNc1cc(O)c2c(c1O)C(=O)c1ccccc1C2=O	?	?	–	?	–[15.4 µM]
CN(C)c1ncc2nc(-c3ccccc3)c(=O)n(C)c2n1	–	–	–	13µM	–
COc1ccc(-c2cc3nc(-c4ccccc4)cc(N4CCC5(CC4)OCCO5)n3n2)cc1	–	–	–	16µM	–
Cc1cc(Nc2ccc(O)cc2)ccc1N	–	–	100µM	?	–
O=C(Nc1sc2c(c1C(=O)O)CCCC2)c1cccs1	–	–	–	–	–
COc1cccc(N2CCN(S(=O)(=O)c3ccc4nc(-c5ccccc5)[nH]c4c3)CC2)c1	–	–	–	–	–
